Most compounds without a hit are left out; they make up all but 19% or so of the library.
HT1080 IDH1KD tx = toxicity to HT-1080 IDH1 knockdown cells (counter line) | Potency, µM (doses to about 46.1 µM), for inactives: at the highest dose activity, negative = toxicity, hits mostly cytotoxic | hit rate 2% among 360,000 | AID 686971 | HT-1080 IDH1 knockdown viability, ATP luminescence, 48 h;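 note: potency is the fitted concentration of half-maximal effect; 0% = DMSO wells and -100% = cell-free medium wells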
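HT-1080-IDH1KD cells (IDH1 knocked down), 750/well in RPMI with 5% FBS, treated with compound 48 h at 37 degrees C. Viability by CellTiter-Glo luminescence, normalised to DMSO and no-cell wells; concentration-response curves classed.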
HT1080NT lethal = kills 2HG-producing HT-1080-NT fibrosarcoma cells. HT-1080-NT fibrosarcoma viability, CellTiter-Glo ATP luminescence, 48 h. Potency, µM (series often up to 46.1 µM), without a hit: at the highest dose activity, negative = less viability, actives largely listed as cytotoxic. hit rate 1.6% among 360,000. AID 686970;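 note: NT is the 2HG producing partner of a matched IDH1 knockdown line; potency is the fitted concentration of half-maximal effect; 0% = DMSO-treated cells and -100% = media-only wells without cells; nearly all actives have a fitted effect of over 55% in size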
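A 48-hour cytotoxicity screen used HT-1080-NT cells plated 2 hours before compound delivery. ATP-based CellTiter-Glo luminescence measured viability, normalized to DMSO and no-cell controls.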
uPA generation = inhibitors of cell surface uPA generation; cell surface uPA generation assay, qHTS; Potency, µM (top dose mostly 38.3 µM), for inactives: at the highest dose activity change, negative = inhibition, hits mostly inhibitors; hit rate 0.31% among 330,000; active = well fitted inhibition curve with a large enough effect; inconclusive = small, poorly fitted or top-dose-only effect; inactive = no such curve, though single readings can be large or run the other way; tested in mouse RAW 264.7 cells; note: potency is the fitted concentration of half-maximal effect; nearly all actives have a fitted effect of over 55% in size
TDP1 cell noCPT = qHTS for Inhibitors of human tyrosyl-DNA phosphodiesterase 1 (TDP1): qHTS in cells in absence of CPT; hit rate 15% among 420,000; Potency, µM (top dose mostly 46.2 µM), inactives show top-dose activity change, negative = growth inhibition, usual class: inhibitors; AID 686978, 2013; DT40 Tdp1-/- hTDP1 cells, no CPT, ATP luminescence, 48 h; note: potency is the fitted concentration of half-maximal effect; nearly all actives have a fitted effect of over 55% in size
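Cells were dispensed at 400 per well, compounds added by pin tool, plates incubated ≥48 hr at 37 °C, then CellTiter-Glo added for 30 min at room temperature before luminescence reading. Line: DT40 Tdp1-/- complemented with hTDP1; camptothecin omitted.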
IL1B secr inh = blocks inflammasome-driven IL-1 beta release | THP-1 LPS/ATP IL-1B secretion, AlphaLISA, 16 h; active compounds read low | activity change, % at 57.5 µM | AID 743279 | hit rate 4.7% among 360,000; in the data active = activity change below about -50%; inconclusive = mostly about -30% to -49%
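THP-1 cells pretreated 1 hr with compounds (up to 57.5 uM final), then stimulated with LPS (250 ng/mL final) plus ATP (1.25 mM final); secreted IL-1B measured by AlphaLISA after 16 hr, decreased signal indicating inhibition.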
TDP1 cell CPT = growth inhibition of DT40 Tdp1-/-;hTDP1 cells with camptothecin (screen for TDP1 inhibitors); chicken DT40 Tdp1-/-;hTDP1 cells + 20 nM CPT, ATP luminescence, 48 h; Potency, µM (doses to about 46.2 µM), for the others: top-dose activity change, negative = growth inhibition, hits mostly inhibitors; hit rate 12% among 420,000; AID 686979; note: potency is the fitted concentration of half-maximal effect; nearly all actives have a fitted effect of over 55% in size
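Chicken DT40 Tdp1-/- cells complemented with human TDP1, 400 cells/well, exposed to compounds plus 20 nM camptothecin for at least 48 h at 37 C; viability read as ATP content by CellTiter-Glo luminescence.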
An asterisk follows results filed as active; ? = inconclusive; · = not tested or not shown; ! = repeats disagree; [ ] = dose if it differs, or a comment. Unless noted, calls come from the whole dose curve; as a rule, active = well fitted curve in the direction sought with a large enough effect; inconclusive = small, poorly fitted or top-dose-only effect, or another doubt; inactive = no such curve, though single readings can be large; an effect the other way counts as inactive or inconclusive. Unless noted, % is set by controls: 0 for no effect and ±100 for the full control effect.

SMILES	HT1080 IDH1KD tx	HT1080NT lethal	uPA generation	TDP1 cell noCPT	IL1B secr inh	TDP1 cell CPT
NC(=O)N1c2ccccc2CC(=O)c2ccccc21	2%	-3%	20%	?	43	?
CC(C)c1c(C(=O)N(C)Cc2cccc3ncccc23)cnn1-c1nccc(-c2ccccc2F)n1	·	·	·	8.2µM*	·	4.1µM*
O=Cc1c(C(=O)O)n(Cc2ccccc2F)c2ccccc12	-9%	?	-1%	-4%	60	-26%
COC1=CC(=O)O[C@@H](/C=C/c2ccccc2)C1	17%	32%	11%	-12%	-24	-5%
CCN1C[C@]2(COC)[C@H](O)C[C@H](OC)[C@]34C1C([C@H](OC)[C@H]23)[C@]1(OC(C)=O)C2[C@@H](OC(=O)c3ccccc3)C(O)(C[C@H]24)[C@@H](OC)[C@@H]1O	·	·	·	8%[21.1 µM]	·	9%[21.1 µM]
O=C1NC(=O)C(CCc2ccncc2)(Cc2ccc([N+](=O)[O-])cc2)C(=O)N1	14%	12%	5%	-9%	27	-18%
CC(C)OC1CCCC(O)C1CC(=O)O (stereo not given)	7%	-5%	25%	1%	0	7%
CN1CCc2nc(SCc3cccc(Br)c3)c(C#N)cc2C1	?	?	-2%	18µM*	-7	?
CC1=CC2OC3CC4OC(=O)C=CC=CC(C(C)O)OCC(O)C5(C)OC5C(=O)OCC2(CC1O)C4(C)C31CO1 (stereo not given)	·	0.37µM*	-10%	0.15µM*	-117*	0.092µM*
CCN(CCCl)c1cc(CN(C)C)cc(NC(=O)c2ccc(C(=O)Nc3cc(CN(C)C)cc(N(CC)CCCl)c3)cc2)c1	2.9µM*	7.3µM*	-9%	0.18µM*	-94*	0.18µM*
Cc1ccc(Cl)cc1N1CCN(CCN)CC1	-25%	-23%	4%	?	?	16µM*
CC1([N+](=O)[O-])COP(=O)(Nc2ccc(Cl)cc2)OC1 (stereo not given)	0%	-2%	1%	?	-1	?
Cc1ncoc1C(=O)NCC1=C(c2ccc(S(C)(=O)=O)cc2)C[C@@H]2CC[C@H]1N2CCOc1ccccc1	-1%	7%	·	?	11	3%
CCOC(=O)c1cnc(SCc2ccc(Cl)c(Cl)c2)nc1N1CC1	9.2µM*	?	-8%	0.82µM*	-14	0.58µM*
COCCCn1c(-c2ccc(OC)cc2)cc(C(=O)NC2CCCCCCC2)c1C	?	?	-15%	15µM*	-53*	21µM*
Cc1cc2ccccc2n1-c1ccc(C(=O)N2CCC(C(=O)NCc3ccc(Cl)cc3)CC2)s1	·	·	·	3.7µM*	·	4.1µM*
COC(=O)C1=C(C)n2nnnc2NC1c1ccc(Cl)cc1 (stereo not given)	-1%	2%	-2%	-27%	-6	?
CN1C(=O)/C(=C/c2ccc(Cl)s2)C(=O)NC1=S	?	?	0%	9.2µM*	-97*	7.3µM*
O=C1CC(N2CCC(n3c(=O)[nH]c4ccccc43)CC2)C(=O)N1c1ccc(F)cc1 (stereo not given)	10%	9%	7%	-29%	-15	-13%
N#Cc1ccc2nc(-c3ccc(CN4CCC(n5c(=O)[nH]c6ccccc65)CC4)cc3)c(-c3ccccc3)nc2c1	?	?	·	9.2µM*	-66*	5.8µM*
COP(=S)(OC)Oc1ccc(SC)c(C)c1	-1%	-2%	11%	-12%	8	-11%
COc1ccc([C@H]2CC(=O)C=C(c3ccc4c5c(cccc35)CC4)C2)cc1	-23%	-15%	5%	?	-7	?
COCC1CCCN(C(=O)c2cc(COc3ccc4ncccc4c3)on2)C1 (stereo not given)	-25%	7%	?	5.8µM*	-6	7.3µM*
COc1ccc(C2CC(=O)Nc3cc4c(cc32)OCO4)c(OC)c1 (stereo not given)	·	·	·	15µM*	·	?
CCOP(=O)(NC(C)C)Oc1ccc(SC)c(C)c1 (stereo not given)	6%	9%	-2%	22µM*!	-2	22µM*
SMILES	HT1080 IDH1KD tx	HT1080NT lethal	uPA generation	TDP1 cell noCPT	IL1B secr inh	TDP1 cell CPT
CCCNC(=O)N1[C@H]2CC[C@@H]1C(C(=O)OC)=C(c1cccc(OC)c1OC)C2	1%	14%	12%	-8%	26	-21%
O=C(C1CCN(S(=O)(=O)c2cccnc2)CC1)N1CCN(c2ccc(Cl)cc2)CC1	?	?	?	3.7µM*	-13	5.2µM*
CCCCn1c(O)c(C(CC)=NCc2ccc3c(c2)OCO3)c(=O)[nH]c1=O	-27%	-16%	-8%	?	-22	?
C=CCNC(=O)c1c(N)n(CCN2CCOCC2)c2nc3ccccc3nc12	-27%	?	0%	-23%	?	-9%
O=[N+]([O-])/N=C1\NCCN1Cc1ccc(Cl)nc1	·	·	·	6.7µM*	·	8.4µM*!
COc1ccc(CNCCc2c[nH]c3ccccc23)c(OC)c1OC	?	-2%	-4%	12µM*	-58*	16µM*
COc1ccccc1/C=C1/C(=N/O)C2CCN1CC2	5%[9.24 µM]	4%	5%	-14%	17	-12%
Cn1c(=O)oc2cc(NC(=O)CCl)ccc21	?	?	?	23µM*	-80*	13µM*
COP(=S)(OC)SCn1nnc2ccccc2c1=O	·	·	·	23µM*	-93*	?
CCOC(=O)C1(CCOc2ccccc2)CCN(Cc2cccc(O)c2)CC1	?	?	1%	?	-86*	?
COc1ccc(CCNCc2c(OC)ccc3ccccc23)cc1	-24%	?	1%	13µM*	-64*	13µM*
Cc1nc(-c2cccc(NC(=O)c3ccc(Cl)c(S(=O)(=O)N4CCCC4)c3)c2)cs1	-20%	-8%	·	8.2µM*	-15	?
O=C1NCN(c2ccccc2)C12CCN(C(c1cccc3ccccc13)c1nnnn1C1CCCC1)CC2 (stereo not given)	?	?	·	16µM*	-62*	?
